CYP2C9 activ = human CYP2C9 activators, primary screen, biochemical, luminescence; Cytochrome P450 2C9 (Homo sapiens), P11712; recombinant CYP2C9, luciferin-H conversion; stronger effect = higher value; factor 1 = untreated enzyme, 0 = blocked; activation factor at 5 µM; hit rate 1.4% among 96,000;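 active = activation factor of 2 or more for CYP2C9 at a 5 µM dose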;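 note: 0 = sulfaphenazole-blocked wells and 1 = vehicle-only wells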
CYP2C19 act = human CYP2C19 activators, primary screen, biochemical, luminescence; Cytochrome P450 2C19 (Homo sapiens), P33261; recombinant CYP2C19, luciferin-H EGE luminescence; stronger effect = higher value; 0 = fully inhibited enzyme, 1 = untreated enzyme; activation factor at 5 µM; 96,000 tested, under 10 active; AID 1025, 2008;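 active = activation factor of at least 2 at 5 µM in the primary screen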;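 note: 0 = wells with 2.5 mM tranylcypromine and 1 = vehicle-only wells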
Cav3 T inh = Cav3.2 calcium influx blockers – cell-based, Fluo-4 calcium fluorescence, FDSS, MLSMR library, primary screen; Cav3.2-expressing cells; stronger effect = lower value; Voltage-dependent T-type calcium channel subunit alpha-1H (Homo sapiens), O95180; B-score at 10 µM; hit rate 4% among 100,000;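 active = single-dose well whose peak fluorescence ratio is a statistical outlier from its plate by either plate-standardised score or position-corrected B-score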
CYP2C9 inhib = blockers of cytochrome P450 2C9 activity – biochemical, luminescence, ADME assay, primary screen. P11712. AID 777, 2007. CYP2C9 Supersomes, luciferin-H conversion. inhibition, % at 5 µM. hit rate 20% among 96,000;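 active = blocking of liver enzyme CYP2C9 beyond about 50% at 5 µM, limit read from the data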
CYP2C19 inh = blockers of cytochrome P450 2C19 activity – biochemical, luminescence, ADME assay, primary screen. P33261. CYP2C19 Supersomes, luciferin-H EGE luminescence, 30 min. inhibition, % at 5 µM. hit rate 21% among 96,000. AID 778, 2007;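 active = CYP2C19 inhibition above a set limit at 5 µM in the primary screen, cut at about 50% in these data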;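 note: plate controls were negative control wells for no effect and 2.5 mM tranylcypromine positive control for full effect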
Numbers without * were called inactive; . = no result shown. A selection: hits, their analogues and other compounds. The true share with any hit is near 27%.

SMILES | CYP2C9 activ | CYP2C19 act | Cav3 T inh | CYP2C9 inhib | CYP2C19 inh
CCC(=O)N1CCC2(CC1)Oc1ccc(F)cc1C(=O)C21CC(c2ccccc2)=NO1 (stereo unspecified) | . | . | -0.189 | . | .
CCOC(=O)N1CCN(Cc2nc3c(c(=O)n(C)c(=O)n3C)n2Cc2cc(C)ccc2C)CC1 | 0.9 | 0.7 | . | 12.4 | 27.2
CC1(c2nnc(-c3ccncc3)o2)CC(c2cccc(Cl)c2)=NO1 (stereo unspecified) | . | . | 0.00795 | . | .
CNC(=O)C1C(=S)NC(N)=C(C#N)C1c1ccccc1 (stereo unspecified) | 0.9 | 1.1 | 0.522 | 14.1 | -8.3
O=C(Nc1cccc(O)c1)c1ccccc1 | 1.1 | 1.1 | 0.253 | -9.2 | -11.3
CCCCC1=NN2C(=N)CC(=O)N=C2S1 | 0.9 | 0.9 | 0.0218 | 11.6 | 8.8
CC(C)(C)NS(=O)(=O)c1cnc(Cl)c(Cl)c1 | 1 | 0.1 | 0.263 | -0.6 | 90.2*
C=CCn1c(SC2CCOC2=O)nc2sc(CC)cc2c1=O (stereo unspecified) | 0.7 | 1 | 2.85 | 31.3 | 2.5
CCOc1ccccc1-n1c(SCC(=O)Nc2nccs2)nnc1-c1ccoc1C | 0.2 | 0.2 | -7.2* | 79.4* | 76.3*
Cc1cc(C)c2c(c1)OC(O)(C(F)F)CC2=O (stereo unspecified) | 1.4 | 0.1 | 0.759 | -42.8 | 88.4*
CCCCSc1nnc([C@@H](NC(=O)OC(C)(C)C)C(C)C)o1 | 0.6 | 0.5 | -1.44 | 43.9 | 50.2*
CCC(c1nnnn1Cc1ccc2c(c1)OCO2)N1CCN(c2ccc(OC)cc2)CC1 (stereo unspecified) | 0.2 | 0.3 | -1.17 | 83.0* | 72.9*
O=C(CSc1nc2ccc(Cl)cc2o1)NCc1ccc2c(c1)OCO2 | 0.4 | 0.8 | -1.96 | 61.3* | 23.0
CCOC(=O)c1c(C)[nH]c(C)c1C(=O)COC(=O)[C@@H](NC(=O)c1ccccc1OCC)C(C)C | 0 | 0 | -2.19 | 98.5* | 100.4*
COc1cc(C2c3c(n[nH]c3C)C(=O)N2c2ccc(Br)cc2)ccc1O (stereo unspecified) | 0.7 | 0.5 | 0.6 | 30.9 | 52.5*
Cc1cccc(OCCCC(=O)NCc2ccco2)c1 | 1 | 0.6 | -0.396 | -0.6 | 44.8
C1CCC(c2nn3c(-c4n[nH]c5c4CCC5)nnc3s2)CC1 | 0.7 | 0.1 | 0.724 | 31.7 | 87.2*
COc1ccc(CN(Cc2cc3ccc(C)cc3[nH]c2=O)Cc2nnnn2C2CCCC2)cc1 | 0.1 | 0.1 | -2.78 | 93.0* | 92.8*
Cc1ccc(C(C)NC(=O)c2ccco2)cc1C (stereo unspecified) | 2.2* | 0.5 | 0.615 | -119.9 | 48.2
CCOC(=O)C(CC)Sc1nc2c(c(=O)[nH]c(=O)n2C)n1CCc1ccccc1 (stereo unspecified) | 0.2 | 0.4 | 1.25 | 78.2* | 60.0*
CC(C)Cn1c(SCC(=O)N2CCN(S(=O)(=O)c3ccccc3)CC2)nc2ccccc21 | 0.2 | 0.2 | -2.51 | 78.5* | 79.7*
COc1ccc(C(C(=O)NC2CCCC2)N(C(=O)c2ccoc2C)c2ccc(C)cc2)cc1 (stereo unspecified) | 0.3 | 0.5 | -2.59 | 73.0* | 50.2*
COc1cc(C(c2nnnn2C2CCCC2)N2CCN(C)CC2)cc(OC)c1OC (stereo unspecified) | 0.9 | 1 | 1.22 | 5.6 | -2.1
CC1=CC(=C2C(=O)c3ccccc3C2=O)C=C(C)N1Cc1ccco1 | 0.3 | 0.5 | . | 67.8* | 50.9*
Cc1ccc(-c2ccc(CCC(=O)O)n2-c2cccc(O)c2)cc1 | 0.4 | 0.6 | -0.51 | 57.3* | 44.2
SMILES | CYP2C9 activ | CYP2C19 act | Cav3 T inh | CYP2C9 inhib | CYP2C19 inh
O=C(Cn1nc(C(F)(F)F)c2c1CCCC2)Nc1ccc2c(c1)OCO2 | 0.5 | 0.1 | -4.9* | 53.3* | 86.7*
CC1CCN(C(=S)NC2CCCCC2)CC1 | 0.9 | 0.3 | 0.936 | 8.5 | 70.3*
CCOC(=O)c1ccc(NC(=O)c2nc[nH]c2C(=O)N2CCN(c3ccccc3)CC2)cc1 | . | . | -0.238 | . | .
O=C1/C(=C/c2cccc(F)c2)CSc2sccc21 | 0.5 | 0.7 | . | 54.0* | 26.0
CCN(CC)S(=O)(=O)c1ccc(OC)c(NC(=O)c2cccc([N+](=O)[O-])c2C)c1 | . | . | 0.0364 | . | .
COc1cccc(C(=O)CSc2nnc(-c3cc(OC)c(OC)c(OC)c3)o2)c1 | 1 | 0.7 | 1.46 | 2.6 | 27.2
Cc1nc(-c2ccccc2)sc1-c1nc(-c2cccnc2)ncc1S(=O)(=O)c1ccccc1 | 0.2 | 0.5 | -5.04* | 77.0* | 45.4
Cc1ccc(CNC(=O)c2oc3ccc(S(=O)(=O)N4CCOCC4)cc3c2C)cc1 | 0.8 | 0.8 | -1.89 | 19.7 | 15.5
N#CCCn1cc(C(CC(=O)c2ccc(Br)cc2)C(=O)O)c2ccccc21 (stereo unspecified) | 0.4 | 0.7 | -0.22 | 57.5* | 29.2
CCCN1CCC(=O)N([C@H](CSc2ccc(Br)cc2)Cc2ccccc2)CC1 | . | . | -1.89 | . | .
O=C(CSc1nnc2ccccn12)c1ccc(OC(F)F)cc1OC(F)F | 0.7 | 0.2 | -0.0092 | 27.4 | 76.5*
O=S(=O)(c1ccc(OCC(O)CN2CCc3ccccc3C2)cc1)N1CCOCC1 (stereo unspecified) | 0.9 | 1 | 0.443 | 9.2 | -3.1
CCOc1ccccc1-n1c(CN2CCN(C(=O)c3ccco3)CC2)nc2ccccc2c1=O | 0.3 | 0.4 | . | 65.3* | 56.6*
CCc1nnc(NC(=O)c2ccc3c(c2)C(=O)N(CC)C3=O)s1 | . | . | 1.11 | . | .
CC1CCCN(CC(O)CN)C1 (stereo unspecified) | . | . | 0.231 | . | .
Cn1c(=O)c2c(nc(Br)n2CCSc2nnnn2-c2ccccc2)n(C)c1=O | 0.8 | 0.6 | 1.11 | 19.8 | 40.1
COc1ccc(-c2cnc(OC(C)(C)C)nc2OC(C)(C)C)cc1OC | 0.7 | 0.9 | -0.607 | 25.6 | 8.3
CCOC(=O)CSc1nc2c(c(=O)[nH]c(=O)n2C)n1CCc1ccccc1 | 0.9 | 0.8 | 0.039 | 6.9 | 16.1
N#Cc1nc(-c2ccccc2F)oc1N1CCCC1 | 2.3* | 0.5 | 0.759 | -127.3 | 50.0*
CC(C)(C)C(=O)Nc1ccc(Oc2ccc3c(c2)C(=O)N(c2ccc(O)cc2)C3=O)cc1 | 0.7 | 0.7 | 0.597 | 33.3 | 32.1
CN1CCN(C(=O)c2ccc(CN3CCOCC3)cc2)CC1 | 1.2 | 1.1 | . | -22.0 | -12.1
O=C(COc1ccccc1Cl)N1CCN(c2ccc([N+](=O)[O-])c(N3CCOCC3)c2)CC1 | 0.1 | 0.7 | -0.585 | 85.3* | 31.6
Cc1[nH]n(-c2ccc(Cl)cc2)c(=O)c1C=Nc1ccc(S(=O)(=O)N2CCOCC2)cc1 | 0.9 | 1 | 0.46 | 13.7 | -2.4
NC(=O)NC1CCCc2c1[nH]c1ccc(Cl)cc21 (stereo unspecified) | 0.1 | 0.5 | -0.338 | 94.5* | 52.0*
Cc1ccc(C)c(NS(=O)(=O)c2cc(C(=O)NCCC3=CCCCC3)ccc2C)c1 | 0.8 | 1.1 | -1.9 | 23.9 | -5.3
COCC(=O)Nc1ccc(N(C)C)cc1 | 1 | 0.8 | 0.0153 | -3.0 | 15.2
